{
  "source": "PubChem BioAssay (NCI)",
  "note": "This is part of a sample that, as a whole, favours compounds with a hit. Of some 79,000 tested, about 15% had one in any assay. Values without a mark were called inactive. Rule as the data show it: active = growth inhibition above about 70%; inactive = the rest.",
  "data": [
    {"assay": "NCI Yeast Anticancer Drug Screen. Data for the cln2 rad14 strain (AID 165);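 also: 0% = growth equal to vehicle treated cultures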", "conditions": "S. cerevisiae cln2 rad14 strain, at 50.0 µM, active compounds read high", "in_short": "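Strain: cln2 rad14 yeast, altered in cell cycle control and DNA damage repair. Read-out: growth inhibition vs vehicle.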", "units": {"growth inhibition": "%"}, "values": [
      {"smiles": "Cc1cccc(C)c1NC=O", "growth inhibition": 1.45},
      {"smiles": "C[N+](C)([O-])Cc1ccccc1", "growth inhibition": -0.8},
      {"smiles": "CC(=O)/C(=C/c1ccco1)CC(=O)O", "growth inhibition": 4.05},
      {"smiles": "O=C(OCCCCCCCCOC(=O)c1cccc([N+](=O)[O-])c1)c1cccc([N+](=O)[O-])c1", "growth inhibition": 8.15},
      {"smiles": "C(=C\\c1nc2ncccn2n1)/c1ccccc1", "growth inhibition": -20.9},
      {"smiles": "O=Cc1cc(C(=O)c2ccccn2)c2cc(Cl)cc(Cl)c2n1", "growth inhibition": -13.8},
      {"smiles": "CCC(=O)C(=O)C1CCCCC1=O", "note": "(stereo not given)", "growth inhibition": -9.05},
      {"smiles": "O=C(N1CCOCC1)C12OC3CC(CC(C3)O1)O2", "growth inhibition": 11.2},
      {"smiles": "O=CC1(CCc2ccccc2)NC(=O)NC1=O", "note": "(stereo not given)", "growth inhibition": -18.9},
      {"smiles": "NC(=O)c1ncc[nH]c1=O", "growth inhibition": 1.7},
      {"smiles": "CCC(C(O)c1ccc(Cl)cc1)[N+](=O)[O-]", "note": "(stereo not given)", "growth inhibition": 3.05},
      {"smiles": "O=C1C(=C(c2ccc([N+](=O)[O-])cc2)N2CCOCC2)C(=O)c2ccccc21", "growth inhibition": -30.9},
      {"smiles": "CC(=O)NNC(=O)c1ccccc1CO", "growth inhibition": 10.4},
      {"smiles": "CCCC(C)CCCC(=O)c1ccc2cc(OC)ccc2c1", "note": "(stereo not given)", "growth inhibition": -33.3},
      {"smiles": "NC(=S)NNC(=O)c1ccc([N+](=O)[O-])cc1", "growth inhibition": -17.9},
      {"smiles": "C1=Nc2ccccc2/C1=C/C=C/c1ccccc1", "growth inhibition": 10.2},
      {"smiles": "Nc1ccc(C(C(=O)O)c2ccccc2)cc1", "note": "(stereo not given)", "growth inhibition": 1.4},
      {"smiles": "Cc1ccc(C(=O)Nc2ccc(CP(=O)(O)O)cc2CP(=O)(O)O)cc1N", "growth inhibition": 6.05},
      {"smiles": "COc1ccc2c(c1)OC1(OCCO1)[C@@H]1C2CC[C@@]2(C)C1CCC21OCCO1", "note": "(stereo not given in full)", "growth inhibition": 28.8},
      {"smiles": "CC(C)c1nc2c(c(=O)o1)CCS2", "growth inhibition": -8.1},
      {"smiles": "Cc1nc2ccc(C(F)(F)F)cc2nc1Nc1ccc(Cl)c(Cl)c1", "growth inhibition": 15.2},
      {"smiles": "O=c1[nH]c(=O)c2ncn(-c3ccc(Cl)cc3)c2[nH]1", "growth inhibition": -37.5},
      {"smiles": "COC1=CC(=O)N(C)C(O)C1(C#N)OC1OC(CO)C(O)C(O)C1O", "note": "(stereo not given)", "growth inhibition": 18.6},
      {"smiles": "Cc1c(-c2ccccc2)[nH]c2ccc(Cl)cc2c1=O", "growth inhibition": 2.8},
      {"smiles": "O=[N+]([O-])c1ccc2c(Cl)[nH]nc2c1", "growth inhibition": 30.8}
    ]},
    {"assay": "NCI Yeast Anticancer Drug Screen. Data for the bub3 strain (AID 167)", "conditions": "S. cerevisiae bub3 mutant strain, at 50.0 µM, active compounds read high", "in_short": "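Steps: expose the mutant yeast strain to compound; grow alongside vehicle-treated cultures; measure growth; express inhibition against the vehicle cultures.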", "units": {"growth inhibition": "%"}, "values": [
      {"smiles": "CC(=O)O[C@H]1CC[C@@]2(C)[C@@H](CC[C@@H]3[C@@H]2CC(=O)[C@]2(C)[C@@H]4[C@H](C[C@@H]32)O[C@]2(CC[C@@H](C)CO2)[C@H]4C)C1", "growth inhibition": -34.6},
      {"smiles": "CCCCN(CCCC)CCCNC(=S)Nc1ccccc1", "growth inhibition": 3.25},
      {"smiles": "C/C(=C\\c1ccccc1)C(O)C(=O)c1nc2ccc(Cl)cc2[nH]c1=O", "note": "(stereo not given)", "growth inhibition": -14.2},
      {"smiles": "CC(c1ccccc1)C(C)(C)O", "note": "(stereo not given)", "growth inhibition": -14.5},
      {"smiles": "O=[N+]([O-])c1ccc(Oc2ccc(Cl)cc2)cc1", "growth inhibition": -18.9},
      {"smiles": "Cc1cc2c(cc1[N+](=O)[O-])OCCO2", "growth inhibition": -3.25},
      {"smiles": "O=C(O)c1c(F)c(F)c(-c2c(F)c(F)c(C(=O)O)c(C(=O)O)c2F)c(F)c1C(=O)O", "growth inhibition": 0.55},
      {"smiles": "CCOC(=O)NC(=O)c1cn(CCN2CCN(C(=O)NCCCCCCNC(=O)N3CCN(CCn4cc(C(=O)NC(=O)OCC)c(=O)[nH]c4=O)CC3)CC2)c(=O)[nH]c1=O", "growth inhibition": -0.75},
      {"smiles": "CCCCCCCCC(=O)c1c(OC)oc(C=O)cc1=O", "growth inhibition": -19.6},
      {"smiles": "CCOC(CN(Cc1ccccc1)CC(OCC)OCC)OCC", "growth inhibition": 9.8},
      {"smiles": "CCOC(CNCCC(=O)OC)OCC", "growth inhibition": -5.35},
      {"smiles": "Cc1cc(C)cc(N=Nc2c(N)nc(N)[nH]c2=O)c1", "growth inhibition": -3.2},
      {"smiles": "O=C(N/N=C/c1ccc(Cl)cc1Cl)c1cccc([N+](=O)[O-])c1", "growth inhibition": 2.3},
      {"smiles": "OCCCCC(c1ccc(O)cc1)c1ccc(O)cc1", "growth inhibition": -18.9},
      {"smiles": "O=C(O)CC(c1ccccc1)C(CC(=O)O)c1ccccc1.[NH-]C1CCCCC1[NH-].[Pt+2]", "note": "(stereo not given)", "growth inhibition": -36.9},
      {"smiles": "Cc1cccc(C)c1NC=O", "growth inhibition": -9.8},
      {"smiles": "C[N+](C)([O-])Cc1ccccc1", "growth inhibition": -5.2},
      {"smiles": "CC(=O)/C(=C/c1ccco1)CC(=O)O", "growth inhibition": -18.4},
      {"smiles": "O=C(OCCCCCCCCOC(=O)c1cccc([N+](=O)[O-])c1)c1cccc([N+](=O)[O-])c1", "growth inhibition": -5.55},
      {"smiles": "C(=C\\c1nc2ncccn2n1)/c1ccccc1", "growth inhibition": 4.6},
      {"smiles": "O=Cc1cc(C(=O)c2ccccn2)c2cc(Cl)cc(Cl)c2n1", "growth inhibition": -4.3},
      {"smiles": "CCC(=O)C(=O)C1CCCCC1=O", "note": "(stereo not given)", "growth inhibition": -17.6},
      {"smiles": "O=C(N1CCOCC1)C12OC3CC(CC(C3)O1)O2", "growth inhibition": 17.6},
      {"smiles": "O=CC1(CCc2ccccc2)NC(=O)NC1=O", "note": "(stereo not given)", "growth inhibition": -0.4},
      {"smiles": "NC(=O)c1ncc[nH]c1=O", "growth inhibition": 4.2},
      {"smiles": "CCC(C(O)c1ccc(Cl)cc1)[N+](=O)[O-]", "note": "(stereo not given)", "growth inhibition": 4.65},
      {"smiles": "O=C1C(=C(c2ccc([N+](=O)[O-])cc2)N2CCOCC2)C(=O)c2ccccc21", "growth inhibition": 1.75},
      {"smiles": "CC(=O)NNC(=O)c1ccccc1CO", "growth inhibition": -2},
      {"smiles": "CCCC(C)CCCC(=O)c1ccc2cc(OC)ccc2c1", "note": "(stereo not given)", "growth inhibition": -2},
      {"smiles": "NC(=S)NNC(=O)c1ccc([N+](=O)[O-])cc1", "growth inhibition": 1.35},
      {"smiles": "C1=Nc2ccccc2/C1=C/C=C/c1ccccc1", "growth inhibition": 41.5},
      {"smiles": "Nc1ccc(C(C(=O)O)c2ccccc2)cc1", "note": "(stereo not given)", "growth inhibition": 20.1},
      {"smiles": "Cc1ccc(C(=O)Nc2ccc(CP(=O)(O)O)cc2CP(=O)(O)O)cc1N", "growth inhibition": -14.7},
      {"smiles": "COc1ccc2c(c1)OC1(OCCO1)[C@@H]1C2CC[C@@]2(C)C1CCC21OCCO1", "note": "(stereo not given in full)", "growth inhibition": 15.8},
      {"smiles": "CC(C)c1nc2c(c(=O)o1)CCS2", "growth inhibition": -1.4},
      {"smiles": "Cc1nc2ccc(C(F)(F)F)cc2nc1Nc1ccc(Cl)c(Cl)c1", "growth inhibition": 6.95},
      {"smiles": "O=c1[nH]c(=O)c2ncn(-c3ccc(Cl)cc3)c2[nH]1", "growth inhibition": -24.4},
      {"smiles": "COC1=CC(=O)N(C)C(O)C1(C#N)OC1OC(CO)C(O)C(O)C1O", "note": "(stereo not given)", "growth inhibition": -17.9},
      {"smiles": "Cc1c(-c2ccccc2)[nH]c2ccc(Cl)cc2c1=O", "growth inhibition": -5.1},
      {"smiles": "O=[N+]([O-])c1ccc2c(Cl)[nH]nc2c1", "growth inhibition": 39}
    ]}
  ]
}
